High-throughput results from PubChem BioAssay.
LMP1 NFkB inh – inhibitors of Epstein-Barr LMP1-induced NF-kappaB reporter; LMP1-induced NF-kappaB luciferase reporter cells, luminescence; inhibition, % at 12.5 µM; hit rate 0.69% among 350,000; in the data active means inhibition above about 41%;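 further: 0% = neutral control wells and 100% = reference inhibitor control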
CF NFkB inh – blocks PAF-induced NF-kB reporter in cystic fibrosis cells; KKLEB NF-kB-GFP reporter, GFP fluorescence overnight; AID 588850; inhibition, % at 5 µM; hit rate 0.86% among 360,000;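 active means at least 50% inhibition at 5 µM, scaled per plate between neutral and stimulator controls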;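 further: PAF is a Pseudomonas aeruginosa culture filtrate used as stimulus; plate controls were PAF-stimulated DMSO wells for no effect and unstimulated DMSO wells for full effect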
MITF TRPM1 inh – reduces MITF-dependent TRPM1 promoter luciferase signal; SK-MEL-5 TRPM1 promoter luciferase, 24 h; inhibition, % at 12.5 µM; hit rate 0.83% among 330,000;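 active means mean inhibition across replicates of 60% or more, whatever share of single replicates reaches that level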
Peg3 promoter – reduces Peg3 promoter-driven luciferase expression in HeLa | HeLa PEG-Prom luciferase reporter, luminescence, overnight | inhibition, % at 20 µM | hit rate 1.7% among 360,000 | AID 588405;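 active means inhibition of at least 50% at 20 µM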
Shn3 inh set2 – Schnurri-3 reporter inhibition in Clone20 osteoblasts | inhibition, % at 12.5 µM | hit rate 0.52% among 360,000 | Clone20 osteoblast Shn3 3'UTR firefly luciferase, 24 h;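 active means mean inhibition of at least 75% with every replicate also reaching 75%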;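 further: 0% = median of neutral control wells and 100% = pilot-screen positive control compound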
KKLEB cytotox – reduces viability of KKLEB cystic fibrosis airway cells; activity change (cytotoxicity), % at 5 µM; hit rate 0.36% among 360,000; KKLEB CF airway cells viability, ATPlite luminescence, overnight; active compounds read low; cells stimulated with P. aeruginosa culture filtrate;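 active means corrected activity change at or below -50% at 5 µM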
CF NFkB inh conf – CF NF-kB inhibition confirmation, single concentration | hit rate 64% among 1,300 | shares compounds with CF NFkB inh | AID 602472 | inhibition, % at 5 µM | KKLEB CF airway cells, PAF-induced NF-kB-GFP fluorescence, overnight; in the data active means inhibition above about 40%;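 further: stimulus PAF is a Pseudomonas aeruginosa filtrate and not platelet activating factor; plate controls were DMSO wells with stimulus for no effect and unstimulated DMSO wells for full effect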
* marks the source's active call; other numbers are inactive results; / = no result given; ! = not active in a repeat. Compounds with a hit are over-represented: about 2.9% of the library has one in this group of screens.

SMILES	LMP1 NFkB inh	CF NFkB inh	MITF TRPM1 inh	Peg3 promoter	Shn3 inh set2	KKLEB cytotox	CF NFkB inh conf
COc1cc(NC(=O)c2csc(-c3ccncc3)n2)cc(C(=O)Nc2cccc(C(F)(F)F)c2)c1	22.0	56.9*!	3.7	49.9	38.6	11.1	71.1*
COc1ccc(C(=O)CCN2CCCCCC2)cc1	-2.1	7.3	2.3	-2.0	-9.4	8.4	/
Cc1ccc2c(c1)C(=O)C(=O)N2Cc1ccc(Cl)cc1	2.2	53.5*	13.7	-24.3	-15.2	-12.5	32.9
CCN1CCN(Cc2ccc(NC(=O)c3ccc(C)c(NC(=O)c4csc(-c5ccncc5)n4)c3)cc2C(F)(F)F)CC1	17.7	70.8*	49.1	-9.0	-1.3	-8.5	45.9*
COc1cccc(NC(=O)Nc2nnc(CC(=O)NCc3ccccc3)s2)c1	11.0	61.2*	-10.7	8.0	9.1	-1.5	79.9*
COc1cc(NC(=O)c2cc3cccc(OC)c3o2)cc(C(=O)Nc2cccc(C(F)(F)F)c2)c1	12.8	61.7*	50.8	40.9	50.5	-27.4	69.8*
Cc1csc(CNc2ncnc3ccc(-c4ccoc4)cc23)c1	38.2	71.4*	-11.5	-21.3	-3.4	-19.7	83.1*
O=[N+]([O-])c1ccc(N2CCOCC2)cc1O	-5.2	-13.6	-2.9	10.0	/	7.9	/
O=C(Cc1ccc(Cl)cc1)NCCS(=O)c1ccc(Cl)cc1 (centres undefined)	2.8	-15.1	6.3	1.5	-22.4	-8.2	/
COc1cc(NC(=O)Cn2ncc(Cl)c(Cl)c2=O)c(C)cc1[N+](=O)[O-]	81.5*	93.1*	103.4*	98.3*	96.5*	-36.9	99.8*
O=C(/C=C/c1ccccc1[N+](=O)[O-])N1CCOCC1	-7.8	69.7*	4.9	10.8	-41.3	-43.8	-1.9
CCOC(=O)C1CCN(S(=O)(=O)c2cccc3nonc23)CC1	-2.0	-26.6	-2.4	-0.4	4.3	5.6	/
COCCCN=C1NN=C(c2cc(C)n(-c3ccccc3F)c2C)CS1	32.6	1.8	25.6	-2.1	39.2	-23.6	/
Cc1cc(C2=CC(=O)C[C@H](c3ccc(F)cc3)C2)ccc1F	-11.3	2.9	/	-46.9	5.4	-11.6	/
COc1ccc(-c2cc(NC=O)c3ncc(-c4ccc(C(C)=O)cc4)n3c2)cc1OC	/	50.4*	/	68.3*	9.9	-19.0	32.7
C=C1C(=O)[C@@]23[C@H](O)C[C@@H]4C(C)(C)CC[C@H](O)[C@]4(C)[C@@H]2C[C@H](O)[C@@H]1[C@H]3O	-12.9	67.8*	42.3	43.4	96.7*	20.4	55.9*
CN(C)c1ccc(Nc2ncnc3ccc(Br)cc23)cc1	9.9	73.1*	-14.5	-0.2	-3.0	-9.5	92.8*
COc1ccc(NC(=O)NNC(=O)COc2ccc3cc(Br)ccc3c2)c(OC)c1	-12.9	52.5*	4.4	21.6	-26.2	-41.5	0.7
O=C(CN(Cc1ccco1)Cc1ccco1)Nc1cc(S(=O)(=O)N2CCCCC2)ccc1Cl	19.0	40.0	25.4	17.3	58.2	-5.6	/
O=C(Nc1ccc(N2CCN(c3ccc(C(F)(F)F)cn3)CC2)nc1)c1cccs1	9.7	15.1	0.9	-2.3	17.8	2.6	/
CCOC(=O)C1CC(=NO)c2ccc(OC)c(OC)c2C1 (centres undefined)	-6.0	-24.8	/	1.6	-8.9	-9.7	/
COc1cc(C(=O)c2cc3c(cc2C)OCO3)cc(OC)c1OC	/	57.6*	/	-71.3	20.0	-18.6	82.5*
CC(=O)Nc1cc(-c2ccccc2Cl)cn2c(-c3ccc(S(C)(=O)=O)cc3)cnc12	/	10.9	/	4.7	6.2	-10.5	/
c1ccc(CCNc2ncnc3ccccc23)cc1	-5.8	46.5	-24.5	-268.4	56.6	-13.3	/
CS(=O)(=O)N(CC(=O)Nc1ccc(F)c(F)c1)c1cccc([N+](=O)[O-])c1	-1.9	-5.4	-5.2	-8.2	8.5	1.3	/
SMILES	LMP1 NFkB inh	CF NFkB inh	MITF TRPM1 inh	Peg3 promoter	Shn3 inh set2	KKLEB cytotox	CF NFkB inh conf
CCOc1ccccc1N1CCN(c2nc3ccccc3nc2C(C#N)C(=O)OC)CC1 (centres undefined)	-1.0	90.0*	3.9	41.6	-7.3	-7.0	46.8*
O=C1Cc2c([nH]c3ccc(Br)cc23)-c2ccccc2N1	-196.4	85.4*	-13.2	94.8*	-96.9	-25.4	105.6*
O=C(O)COc1ccc(NC(=O)c2ccc3c(c2)C(=O)N(CC2CCCO2)C3=O)cc1 (centres undefined)	-4.9	-5.1	/	6.4	5.8	1.9	/
Cc1ccc(Cc2c(-c3ccc(F)cc3)nc3c(C)cc(Br)cn23)cc1	/	59.0*	/	54.8*	0.7	-30.5	15.9
COc1ccc(NC(=O)CSc2nc(C3CC3)nc3ccccc23)cc1	-3.4	53.0*	10.0	8.3	-2.9	-18.1	33.4
COc1ccccc1-c1cc(C(F)(F)F)nc(S(=O)(=O)CCCC(=O)O)n1	-14.9	33.3	12.2	2.4	2.9	-39.8	/
Cc1sc(NC(=O)c2ccco2)nc1-c1ccccc1	-36.1	18.8	-98.5	-232.9	-24.0	-9.8	/
Clc1ccc(-c2csc3ncnc(N4CCc5ccccc5C4)c23)cc1	-19.4	54.9*	-33.0	34.8	-8.6	-12.1	45.6*
O=S1(=O)CCN(Cc2cccnc2)CC1	-1.2	17.9	/	0.0	-36.9	-4.9	/
CCn1c(Oc2ccccc2)nc2c1c(=O)n(C)c(=O)n2C	10.6	32.7	-3.3	9.6	17.3	-3.2	/
CN(C)CCCN(C(=O)CCOc1ccccc1)c1nc2c(F)cccc2s1	33.9	84.6*	16.4	50.4*	9.2	-27.0	60.5*
O=[N+]([O-])C1C(c2ccccc2)C12c1ccccc1-c1ccccc12 (centres undefined)	-4.2	67.9*	/	53.3*	29.0	-32.1	46.3*
Cc1ccsc1CN(C)c1ncnc2ccc(-c3ccoc3)cc12	/	83.6*	/	19.4	-5.6	-15.7	96.7*
CCCS(=O)(=O)NC(=O)C1(C)CCCN(C(=O)c2cccc(C)c2C)C1 (centres undefined)	/	6.3	/	6.4	4.8	15.4	/
COc1cc2c(cc1NC(=O)CN1CCN(S(=O)(=O)c3ccccc3F)CC1)oc1ccccc12	9.7	55.1*	0.1	29.6	5.4	-40.2	41.4*
COC(=O)c1cc(=O)n(Cc2ccc(OC)c(OC)c2)c(=Nc2ccc(F)cc2)s1	9.7	54.1*	15.7	81.2*	16.6	-20.7	-86.0
